T1: FBXL12, Q9NXK8
T1 chain: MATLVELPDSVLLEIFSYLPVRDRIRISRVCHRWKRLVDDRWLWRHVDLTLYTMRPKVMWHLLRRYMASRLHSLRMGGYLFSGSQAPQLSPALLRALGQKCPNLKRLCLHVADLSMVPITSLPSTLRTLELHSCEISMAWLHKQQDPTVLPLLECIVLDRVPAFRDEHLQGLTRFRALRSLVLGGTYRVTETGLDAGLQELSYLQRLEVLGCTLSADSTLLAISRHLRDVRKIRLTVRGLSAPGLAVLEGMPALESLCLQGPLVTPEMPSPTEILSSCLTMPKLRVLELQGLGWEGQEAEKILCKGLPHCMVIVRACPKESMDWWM


Target: T1, FBXL12, Q9NXK8
Assay: median log2 fold change of GCK-ALFA target abundance (FLAG IP / Myc IP barcode read proportion) (log2 ratio); each designed protein is fused to an ALFA-tag nanobody in HEK293 cells to bring the named protein to FLAG-tagged glucokinase (GCK); Myc marks an untargeted standard; higher = target protein stabilised (more abundant)
Settings: target protein: 3xFLAG-MCP-GCK-ALFA reporter; HEK293 landing pad (RPLP)
Description: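 LABEL-seq trans screen in HEK293 landing-pad cells. Each de novo designed 100-aa effector handle, binding the indicated effector (E3 ligase, DUB or autophagy protein), is fused to a constant NbALFA target handle and induced with 2 ug/mL doxycycline. A FLAG-MCP-GCK-ALFA target and a Myc-MCP standard reporter were transfected, and after 48 h circRNA barcodes were recovered by anti-FLAG and anti-Myc IP and sequenced. The value is the median across barcodes (at least 3 per design) of log2(FLAG/Myc read-proportion ratio), with the two transfection replicates pooled. Negative values mean degradation and positive values mean stabilisation of the target.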

| Binder | median log2 fold change |
| --- | --- |
| FBXL12_hotspot_186_33 (protein) MELRVSLSADMTPEQMRANAEIAVAIVAGLAERGRVEDLVAAARSLAASLRAAVARLQRPEVAAIAAEALARLAEIVAAAAARHPDNEDLRAALAELRAA | 0.143 |
| FBXL12_hotspot_16_22 (protein) KIMIIKVVAATPEAARGTIETATKIAKGLMEAGVDAVILQAVAEKEEILPFLKELVEEKEKELKEVAKKYGSKLEVFVGTAADLEELEKEVKEKEKELEA | 0.0857 |
| FBXL12_hotspot_186_36 (protein) MELRVRFGPDDSVEQMRAGVDIAVAIVEGLAEAGRLEDFVEAARSLLDSLEANAARIKDPAHRAVFAEAVARLLEIAERVAKAYPENEDIKEVAERLKAA | 0.111 |
| FBXL12_hotspot_147_15 (protein) MEVTIRVVLGPGSESTVETAIALAAGLHEAGVEKIRIEVEAEDPEEALRAAERLAVEVGRKADVDEILAYDSRTGELLKRLDREEIKEIREEAERREREA | 0.23 |
| FBXL12_hotspot_186_39 (protein) MELRVRFSEDMSVEQMRAGLDIAVAILEGLAERGRIEDLVAAARSLLDSLEAGRARIKDPAFDEVVDDALRRIAAILERAAERYPDNEELRAALERVRAA | 0.222 |
| FBXL12_hotspot_186_29 (protein) SDLQVRVRLGDDLETTRSTLEYAVALAAALKARGLTASLRSLARSVRESAIARLRASDDPEIYEAIRAALEALAAVVADDPEARAIVEEALAEVERLRAE | -0.229 |
| FBXL12_hotspot_186_37 (protein) MLLRVSFSPDDSPAQIQAGVDIAVAIVEGLAERGRLEDFVEAARSLLESLRANAARIKRPEAQAVFDAAVARLAEIAEEVAERYPENEEIKELLEELREA | 0.172 |
| FBXL12_hotspot_186_38 (protein) MELRIRFSPTMSVEQMRAGAQIAVDILRELARRGRWEDLVEAARSLLESLRAARARIRDPEFAEVAAEALERVAAILEEAAKRHPDDEAIHAALEEVKAA | -0.00819 |
| FBXL12_hotspot_141_10 (protein) RGLVIVIATAAVPEEVRAAVRAAAREAAAAAGVALRFEEAEDEEAAEELRERLLAEAEEEGYDAVGVLVLTSPEMSAERAIAYVRALVAFVAARVARLEA | -0.0786 |
| FBXL12_hotspot_16_21 (protein) KIMIIKVVAPTEEAARSGIETATKIAKGLMEAGVDAIILLAVAEEEALLPFLEELVEKHKEELEEAAKKYGAKLKVIVGTRADLAALEAEAEAIAAELEA | -0.165 |
| FBXL12_hotspot_16_18 (protein) REIIVVVGLLEAERVESTLTTARDIVAGLREAGVDRVDVVIYTETPEAAAKLAELRPTIVAAIEAEVAAAGGRLSVHDTREAAEATREAILAEIDEREAA | 0.0965 |
| FBXL12_hotspot_186_35 (protein) MKLRISFAPTDSPEQIRAGVDIAVAIVAGLAAAGRLEDFVEAVRSLLESLQANRARIQRPEHHAVFDAAIERLAALAAEVAAAHPDNAEVAAALARLKAA | 0.0482 |
| FBXL12_hotspot_186_34 (protein) MELKITLSEDMSVEQMEAGLKLAVEILQGLRDRELLDDLVAAARSLLKSLKENVARIKKPEFKEVAKKALEEVAKIVKEAAERFPEVEELKEVAKELEEA | 0.294 |
| FBXL12_hotspot_186_28 (protein) SDLEVRVTLGEDLETTKSTLDYAVALAEALKARGLTGSLRSLARSFRESAIARLKKSDDPEIYDAILEAAEKLREVVADDPEAKAIIDEAIAEIKAIKAE | 0.157 |
| FBXL12_hotspot_186_26 (protein) MDLQIRVTLSPDLETARSGLEYAVGLLESLVERGLLESARSLVRSLIEAARKLVKETKDPEVRAAVIEALRRVAEILAKRPELEESRRLVEEAIKELEEE | 0.196 |
| FBXL12_hotspot_186_31 (protein) KDLQVRVRLGLDLETTRSTLRYAVALAEALKARGLTASLRSLARSLRESAIEVLKKTKDEEIYEAILEALEELAKVVADDPEALAIVKEAIEEVERLKEE | -0.132 |

| Binder | median log2 fold change |
| --- | --- |
| FBXL12_hotspot_186_27 (protein) QQLEFRVVTRLDPEITRSTLDTAIGLVESLLERGLIEQAKSAAEAILEEIERTLAESDDPEIHAILAESLRRLAEVLSRDPRLAPLLERARELLARIEAR | 0.108 |
| FBXL12_hotspot_147_14 (protein) MKVTIRVVLEEGSETTVEMAIELAKGLHEAGVEEIRVEVEARDPEVALAAAERLAVEIGRGADVAEIRAFDRETGELLRRLDREEIRRIRAAAEEAEAAA | 0.119 |
| FBXL12_hotspot_186_32 (protein) MELRVSLSASMSVEQMRANAEIAVAIVEGLAERGLWEDLDAAARSLAASLRAAVERLQRPEAAAVAAEALERLAEIVARALEEHPENERLAATLAEIRAA | 0.127 |
| FBXL12_hotspot_147_12 (protein) REMTVVVQLGSSAESTAAYAAEVVLGLAQAGVDRIRVVVRTRDHEQALLAARELARADARAPASVTIELTFEGLTPEQVAEALAVYAETLAAERARLAAA | -0.623 |
| FBXL12_hotspot_162_16 (protein) MKRLLILSFVIKATESPEEAKKRLKQFEEYALEMIEEALKNPEFKVVVVLASDGSPEDLEWVKEAAKRIKEKFPEVEVEVFETGEAAEKRIEELEEEAER | -0.0487 |
| FBXL12_hotspot_186_25 (protein) QRIEVRVSFSEDLEQARAGLELAIGLLEALLARGLIESAASLARSTVRAARELAARTDDEEVKRLLAEGLERIAEILRKHPELAEELEEVERAAREIRER | 0.0938 |
| FBXL12_hotspot_186_30 (protein) MDLEVRVGLGEDLETTKSTLDYAVALAEALAARGLTASLVSLARSVRESAIEVLKKTKDEEIYEAILEALKRMAEIVKDNPEALAIVEEAIKEVEKLKKE | 0.1 |
| FBXL12_hotspot_147_13 (protein) REVTVVVQLGAQAESTARYAAELVVGLGEAGVGRIRVVVRSARLEDALLAARELARAVARLPESVEVEVTFEGLSPEDVARARAVYEATLAAERAAQAAA | -0.0622 |
| FBXL12_hotspot_16_17 (protein) RDIVVVVGLLTAERVRSTLERAAEIVEGLRAAGVDRINVVIYAETEEAWAELERLEPTIVARIRAAVAAAGGELHIHRTREEAEKTREEILAEIDEEEEA | 0.0399 |
| FBXL12_hotspot_186_40 (protein) MELRVRFSPDMSVAQRRAGADIAVAILEGLAERGEIEELVEAARSLLDSLEAARARIQDPEFAAVAAAALARIAAILEEAAKRYPENEEIKEALARVKAA | 0.165 |
| FBXL12_hotspot_186_41 (protein) MEVRVSVPADAPLEVVRSTMKYAVELAKELKERGELEALASLGKSLVKLRKELKKAGAPEEKLKAVDEAIKEVAKILEEALKEHPDNEELKKALEELKKA | 0.34 |
| FBXL12_hotspot_141_11 (protein) KGLLIVIMTSSIPEEKREEIKKHAEEAAKKAGIELIFEVAENEEEAEKIKEELLKEAEEKGYDVIGVLTVTDPNMDVERVKAYVEALVEWIKAKLEQLKA | 0.126 |
| FBXL12_hotspot_16_23 (protein) KIMVVRVRGRTPEELRPTLDRAVEIAIGLMKAGVDAIIFVAVVERAEDLPAVEALVAERRAALEAAAKEHGSKLEVVVGVAADEEAVEARVKALEEELEA | 0.127 |
| FBXL12_hotspot_16_19 (protein) KDIILSVGVEEAERVEPSLELALEIVKGLKEAGVDRINVVIYAETEEAYKKIEELKDTILKEIEEAVKEAGGKLSVHKTKEAAEKEIERILEEIDKREEE | -0.0797 |
| FBXL12_hotspot_16_24 (protein) PVRILVIRQASTQRTPEGVAYQREAAVAAARAGMDAVILVGLAEREEDVPEMEALVADFEAAVRAANPDIIVEGAVARTEEEAEALKAALLARVEARLAA | 0.171 |
| FBXL12_hotspot_16_20 (protein) KIMIIRVVAGTEEEARSSVETAKKIAIGLMEAGVDAIILEAIAEKEELLPFLKELVEEKEKELREAAKKYGAKLRILVGTLDDLEELRAQAEAIAAELEA | -0.134 |

Source: the supplement of paper PMC12632987
